# In PubChem BioAssay (NCATS):
# Inconclusive results are not listed. Activity calls are given as the source filed them. Unless noted, how the calls were made is not given here.
# What was measured:
# [1] = qHTS Assay for Identifying Gametocytocidal Compounds (AID 743244; active means well fitted curve in the direction sought with a large enough effect; an effect the other way counts as inactive or inconclusive; further: potency means the concentration at half of the fitted maximal effect;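 on max response: on the % scale 0 is the no-effect control and ±100 the full control effect; actives lower the fluorescent signal which means gametocytes are killed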); details: P. falciparum 3D7 stage III-V gametocytes, alamarBlue, 72 h; max response: stronger effect = lower value
# Outline: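 P. falciparum 3D7 stage III–V gametocytes (20,000 cells/well) were exposed to compounds for 72 h at 37 °C, 5% CO2. AlamarBlue was then added for 24 h; decreased resorufin fluorescence (Ex 525/Em 598 nm) indicated loss of viability.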
# [2] = qHTS profiling for inhibitors of Plasmodium falciparum (3D7) proliferation (AID 743322);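 further: infected erythrocytes exposed to compound for 72 h before lysis; 100% = DMSO vehicle wells and 0% = 0.29 µM artemisinin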; details: P. falciparum 3D7 proliferation; at 28.7 µM (top of the series)
# Outline: (§1)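 Parasite DNA was quantified by SYBR Green I fluorescence (ex 485, em 535 nm) after overnight lysis in saponin/Triton buffer at room temperature. Cultures at 0.3% parasitemia and 2.5% hematocrit were first exposed to compound for 72 h at 37 C; signals were normalised to artemisinin (0.29 uM) and vehicle wells.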
# [3] = qHTS profiling for inhibitors of Plasmodium falciparum (DD2) proliferation (AID 743323); details: lower = more inhibition; at 28.7 µM (top of the series)
# Outline: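 1536-well qHTS; infected RBCs 0.3% parasitemia/2.5% Hct final; cpd 72 h 37 C 5% CO2; lysis buffer + SYBR Green I, o/n RT dark; FI 485/535; norm. to 0.29 uM artemisinin and DMSO, plate-stack corrected.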
# [4] = qHTS profiling of the MIPE4 collection as inhibitors of Plasmodium falciparum (3D7) proliferation (AID 743344);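 further: scaled between DMSO vehicle wells and 0.29 µM artemisinin as full inhibition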; details: P. falciparum 3D7 in erythrocytes, SYBR Green DNA fluorescence, 72 h; at 28.5 µM (top of the series) unless noted
# Outline: as §1
# [5] = qHTS profiling of the MIPE4 collection as inhibitors of Plasmodium falciparum (DD2) proliferation (AID 743345); details: P. falciparum Dd2 in erythrocytes, SYBR Green DNA, 72 h; at 28.5 µM (top of the series) unless noted
# Outline: as §1
# [6] = qHTS profiling of the MIPE4 collection as inhibitors of Plasmodium falciparum (DD2) proliferation (Rep 2) (AID 743346); details: P. falciparum Dd2 in erythrocytes, SYBR Green DNA, 72 h; at 28.5 µM (top of the series) unless noted
# Outline: as §1
# [7] = qHTS profiling of the MIPE4 collection as inhibitors of Plasmodium falciparum (HB3) proliferation (AID 743347);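 further: plate controls were DMSO vehicle wells for no effect and artemisinin wells for full effect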; details: P. falciparum HB3 in erythrocytes, SYBR Green DNA, 72 h; at 28.5 µM (top of the series) unless noted
# Outline: as §1
# [8] = High-throughput drug toxicity screening in the BPDCN cell line Gen2.2 (AID 1224824); details: Gen2.2 BPDCN cells; at 45.8 µM (top of the series) unless noted;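 further: cells exposed to compounds for 48 h before reading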
# Outline: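 Gen2.2, 500 cells/well, phenol red-free RPMI/10% FBS/Pen-Strep; 48 h cpd, 37 °C/5% CO2; CTG lum, 15 min RT. Norm: DMSO = 100%, bortezomib 9.2 uM final = 0%.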
# [9] = High-throughput drug toxicity screening in the BPDCN cell line Cal-1 (AID 1224825); details: Cal-1 BPDCN cell viability, qHTS; at 45.8 µM (top of the series) unless noted
# Outline: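 CellTiter-Glo luminescence after 48 h compound exposure; percent activity scaled with DMSO as 100% and bortezomib (9.2 uM final) as 0%. Cal-1 cells seeded at 500/well in RPMI, 10% FBS, no phenol red.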
# [10] = qHTS assay for measurement of the activity of small molecule inhibitors on Zika virus induced Caspase-3 activity in human astrocytoma cells (AID 1224859; active means well fitted curve in the direction sought with a large enough effect; an effect the other way counts as inactive or inconclusive;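 further: plate controls were ZIKV-infected untreated cells for no effect and uninfected cells for full effect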)
# Outline: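 Luminescence read-out (Caspase-Glo 3/7, 30 min RT) of caspase activity in SNB-19 cells infected 6 h with ZIKV, 2 FFU/cell, after 1 h compound pretreatment; % inhibition from induction normalised to uninfected (0%) and infected (100%) wells.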
# [11] = qHTS profiling for inhibitors of Plasmodium falciparum (HB3) proliferation (AID 743324; active means well fitted curve in the direction sought with a large enough effect; an effect the other way counts as inactive or inconclusive;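 further: 100% = DMSO vehicle wells and 0% = artemisinin-treated control wells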); details: Plasmodium falciparum HB3 blood-stage proliferation; at 28.7 µM (top of the series)
# Outline: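 SYBR Green fluorescence (485 ex/535 em) of lysed cultures, incubated overnight at room temperature in the dark, quantifies parasite DNA. Infected erythrocytes at 0.3% parasitemia and 2.5% hematocrit were exposed 72 h; values normalized to DMSO and 0.29 uM artemisinin controls.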
Structure (SMILES),Potency [1],remaining parasite growth % (stronger effect = lower value) [2] [%],"activity, percent of control [3] [%]","parasite growth, % of DMSO control [4] [%]","parasite growth remaining, % of DMSO control (lower = more inhibition) [5] [%]","parasite growth, % of control (lower = inhibition) [6] [%]","growth, % of control [7] [%]","cell viability, % of control (lower = more cytotoxic) [8] [%]",viability (% of control) [9] [%],Potency [10],max response [1],"remaining proliferation (% of control), lower = more inhibition [11] [%]"
COc1cc2ncnc(Nc3ccc(F)c(Cl)c3)c2cc1NC(=O)C=CCN1CCCCC1,11.8 µM (active),-0.218,0.401,9.04,8.26,11,6.53,10,3.6,inactive,,
C1=CCOCc2cc(ccc2OCCN2CCCC2)Nc2nccc(n2)-c2cccc(c2)OCC1,,,,5.07,5.48,15.5,5.8,8.21,5.28,,17.1% (inactive),
COc1cc(Nc2ncc(F)c(Nc3ccc4c(n3)N(COP(=O)(O)O)C(=O)C(C)(C)O4)n2)cc(OC)c1OC,,,,19.5,87.2,22.9,11.1,56.3,10.3,inactive,,
COC(=O)[C@]12CCC(C)(C)C[C@@H]1[C@@H]1C(=O)C=C3[C@@]4(C)C=C(C#N)C(=O)C(C)(C)[C@@H]4CC[C@@]3(C)[C@]1(C)CC2,,0.25,0.779,13.9,7.23,25.5,11.3,3.73,2.87,inactive,,2.29
CC1(C)CCC(c2ccc(Cl)cc2)=C(CN2CCN(c3ccc(C(=O)NS(=O)(=O)c4ccc(N[C@H](CCN5CCOCC5)CSc5ccccc5)c(S(=O)(=O)C(F)(F)F)c4)cc3)CC2)C1,,,2.76,17.1,8.31,16.8,9.9,7.3,16.1,inactive,,
CNC(=O)c1ccc(N2C(=S)N(c3cnc(C#N)c(C(F)(F)F)c3)C(=O)C23CCC3)cc1F,,,,41,79.8,39,41.2,7.43,3.32,inactive,,
CCOc1ccccc1OCCNC(C)Cc1ccc(OC)c(S(N)(=O)=O)c1 (stereo not given),,,,65.8,84.6,54.9,90.8,122,97.4,inactive,,
CC[C@H]1CN2CCc3cc(OC)c(OC)cc3[C@H]2C[C@@H]1C[C@@H]1NCCc2cc(OC)c(OC)cc21,,,,4.96,6.45,7.29,3.29,8.8,6.78,inactive,,
CS(=O)(=O)c1ccc(-c2cnc(N)c(C(=O)Nc3ccccc3)n2)cc1,,,,7.85,9.88,7.67,2.44,99.6,41.5,inactive,,
